# L3MBTL1 inh = inhibitors of human L3MBTL1. AlphaScreen L3MBTL1–H3K9me1 peptide binding. Q9Y468. hit rate 0.66% among 230,000. AID 485360. Potency, µM (series often up to 57.1 µM), for inactives: at the highest dose activity, negative = inhibition, actives largely listed as inhibitors; note: potency is the fitted concentration of half-maximal effect; % is set by controls: 0 for no effect and ±100 for the full control effect; nearly all actives have a fitted effect of over 60% in size
#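 AlphaScreen assay: L3MBTL1 (50 nM final) was preincubated 30 min at room temperature with biotinylated H3(1-15)K9me1 peptide (75 nM final), then 30 min with library compounds; streptavidin donor and nickel chelate acceptor beads (10 ug/mL final) added, 30 min dark.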
# G9a block = G9a (human) methyltransferase inhibition; hit rate 8.8% among 350,000; Potency, µM (top dose mostly 102 µM), for the others: at the top dose activity, negative = inhibition, most hits filed as inhibitors; AID 504332; G9a H3K9 monomethylation, AlphaScreen, 2 h; note: potency is the fitted concentration of half-maximal effect; % is set by controls: 0 for no effect and ±100 for the full control effect; nearly all actives have a fitted effect of over 75% in size
#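 Chemiluminescent proximity detection of H3K9 monomethylation, read after 10 min bead incubation in the dark. Reaction: 20 nM G9a, 500 nM biotin-H3K9 peptide, 20 uM SAM cofactor, 2 h, room temperature, following 15 min enzyme-compound preincubation.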
# JMJD2A Tudor = JMJD2A Tudor domain (human) inhibition. AlphaScreen JMJD2A-Tudor / H3K4me3 peptide binding. Potency, µM (doses to about 114 µM), without a hit: at the top dose activity change, negative = inhibition, usual class: inhibitors. hit rate 4.4% among 390,000. AID 504339; note: potency is the fitted concentration of half-maximal effect; % is set by controls: 0 for no effect and ±100 for the full control effect; nearly all actives have a fitted effect of over 50% in size
# Target sequence (O75164 whole entry, looked up, the tested form may be a part): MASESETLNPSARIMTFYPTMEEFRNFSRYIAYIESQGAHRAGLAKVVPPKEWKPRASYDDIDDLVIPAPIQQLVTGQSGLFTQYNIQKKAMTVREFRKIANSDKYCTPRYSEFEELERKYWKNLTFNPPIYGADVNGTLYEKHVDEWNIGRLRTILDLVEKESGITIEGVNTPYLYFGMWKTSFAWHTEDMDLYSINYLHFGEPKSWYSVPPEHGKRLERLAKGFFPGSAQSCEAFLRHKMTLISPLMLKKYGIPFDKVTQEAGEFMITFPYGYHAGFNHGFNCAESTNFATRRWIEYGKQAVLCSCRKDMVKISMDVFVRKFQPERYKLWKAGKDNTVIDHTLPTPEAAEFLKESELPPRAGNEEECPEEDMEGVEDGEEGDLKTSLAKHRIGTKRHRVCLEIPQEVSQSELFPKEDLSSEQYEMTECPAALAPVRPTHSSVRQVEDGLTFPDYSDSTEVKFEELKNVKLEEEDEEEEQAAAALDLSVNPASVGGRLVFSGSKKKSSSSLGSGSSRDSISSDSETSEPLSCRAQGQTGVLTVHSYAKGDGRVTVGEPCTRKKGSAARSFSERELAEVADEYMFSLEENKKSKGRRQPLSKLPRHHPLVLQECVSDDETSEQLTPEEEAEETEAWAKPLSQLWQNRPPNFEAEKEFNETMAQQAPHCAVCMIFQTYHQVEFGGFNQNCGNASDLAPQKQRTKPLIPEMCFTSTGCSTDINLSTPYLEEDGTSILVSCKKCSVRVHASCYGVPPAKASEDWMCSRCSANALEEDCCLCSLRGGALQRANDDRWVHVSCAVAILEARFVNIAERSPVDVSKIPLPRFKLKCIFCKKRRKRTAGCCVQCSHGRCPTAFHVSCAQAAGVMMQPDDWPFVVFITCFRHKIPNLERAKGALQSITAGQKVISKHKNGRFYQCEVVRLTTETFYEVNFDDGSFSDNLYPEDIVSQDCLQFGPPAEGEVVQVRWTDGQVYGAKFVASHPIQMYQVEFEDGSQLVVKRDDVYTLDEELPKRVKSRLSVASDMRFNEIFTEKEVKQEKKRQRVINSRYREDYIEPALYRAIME
# HP1b binding inh = blocks HP1-beta chromodomain binding to methylated histone tails. P83916. AlphaScreen HP1-beta / biotin-H3K9me3 peptide binding. Potency, µM (doses to about 114 µM), inactives show at the highest dose activity change, negative = inhibition, most hits filed as inhibitors. hit rate 0.56% among 390,000. AID 540317; note: potency is the fitted concentration of half-maximal effect; nearly all actives have a fitted effect of over 70% in size
#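 Compound inhibition of the preformed complex between 50 nM HP1-beta and 50 nM biotinylated H3K9me3 peptide was read by AlphaScreen. Buffer was PBS pH 7.4 with 0.01% Tween-20. Incubations ran 30 min at room temperature, with 10 ug/mL donor/acceptor beads.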
# BAZ2B block = inhibitors of human BAZ2B bromodomain; Potency, µM (series often up to 114 µM), without a hit: at the top dose activity change, negative = inhibition, hits mostly inhibitors; hit rate 4.4% among 360,000; AlphaScreen BAZ2B-H3K14Ac peptide displacement; Q9UIF8; note: potency is the fitted concentration of half-maximal effect; % is set by controls: 0 for no effect and ±100 for the full control effect; nearly all actives have a fitted effect of over 60% in size
#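 Complex of BAZ2B and biotin-H3K14Ac (50 nM apiece) forms over 30 min at RT, then faces library compounds up to 110 uM for another 30 min; AlphaScreen beads added, 20 min dark incubation, luminescence read.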
# PI5P4K alpha inh = PI5P4K alpha (human) kinase inhibition | P48426 | PI5P4Kalpha enzyme, ADP-Glo luminescence, 60 min; hits give low values | max response, % | hit rate 1.2% among 330,000 | AID 652105; active = max response of -50% or lower; inconclusive = between -30% and -50%; inactive = -30% or higher; note: value at the top dose of about 77 µM; % is set by controls: 0 for no effect and ±100 for the full control effect
#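 Reactions run in 0.038 M HEPES pH 7.4, 0.28 mM EGTA, 0.1% CHAPS and 5% DMSO, with PI5P4Kalpha, substrate, compound and 5 microM ATP final, one hour at room temperature. Readout is ADP-Glo luminescence.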
# An asterisk follows results filed as active; ? = inconclusive; nt = no result given; [ ] = another dose, or the depositor's remark. A selection: hits, their analogues and other compounds. The true share with any hit is near 11%. Unless noted, calls come from the whole dose curve; as a rule, active = well fitted inhibition curve with a large enough effect; inconclusive = small, poorly fitted or top-dose-only effect; inactive = no such curve, though single readings can be large or run the other way.
SMILES,L3MBTL1 inh,G9a block,JMJD2A Tudor,HP1b binding inh,BAZ2B block,PI5P4K alpha inh
CCOC(=O)c1nn(-c2ccccc2)c(C(=O)OCC)c1N,nt,-24%[12.7 µM],-7%,27%,-1%,nt
COc1ccc(NC(=O)COCc2cc(-c3ccc4c(c3)OCO4)on2)cc1,nt,1%[59 µM],1%,27%,4%,nt
COc1ccc(C(=O)Nc2nnc(C(F)(F)F)s2)cc1,5%,22%[59 µM],56µM*,?,0%,-1
O=C(Nc1ccc(S(=O)(=O)Nc2nccs2)cc1)c1cc(-c2ccccc2)nc2ccccc12,-15%,7.9µM*,32µM*,?,?,-25
Cc1ccc(C)c(Cn2c(=O)cc(C)c3c(C)nn(C)c32)c1,nt,38%[59 µM],25%,79%,18%,nt
CSc1nnc(-c2sc3cc(C(F)(F)F)cnc3c2-c2cccnc2)n1C,nt,50µM*,-8%,20%,5%,-3
CCOC(=O)/C(=N/Nc1ccc(OC)cc1)Sc1nnc(CCc2ccccc2)n1-c1ccccc1,-6%,?,-35%,1%,-34%,-25
N#C/C(=N/Nc1ccc([N+](=O)[O-])cc1)C(=N)N1CCCCC1,nt,?,56µM*,?,35µM*,-4
CCOC(=O)C1=C(CS(=O)(=O)c2ccc(OC)c(Cl)c2)NC(=O)NC1c1cccc(OC)c1 (stereo unspecified),nt,-9%[59 µM],-17%,18%,?,nt
Cc1c(CCC(=O)O)c(=O)oc2c(C)c3occ(-c4ccc(Br)cc4)c3cc12,nt,45µM*,?,?,56µM*,-25
O=C(COC(=O)c1ccc2ncsc2c1)NC(=O)C1CCCCC1,nt,nt,-11%,43%,nt,nt
COc1cc(/C=C/C(=O)OCc2csc(CC(=O)Nc3ccc(C)cc3)n2)ccc1OCC#N,1%,10µM*,-21%,27%,8%,6
Cc1cc(NC(=O)COCc2cc(-c3ccc(F)cc3)on2)ccc1Br,nt,7%[59 µM],22%,63%,17%,nt
Cc1ccc(NC(=S)N(CCCN2CCCC2)Cc2cccn2Cc2ccc(Cl)cc2)cc1C,nt,-14%,50µM*,-23%,-14%,1
O=C(CSc1nc2c(oc3ccccc32)c(=O)[nH]1)Nc1cccc(Cl)c1,nt,3%[59 µM],-12%,18%,-7%,nt
CCOC(=O)CN1C(=O)C(O)=C(C(C)=O)C1c1ccc([N+](=O)[O-])cc1 (stereo unspecified),nt,?,-18%,38%,?,0
COC(=O)c1ccc(NC(=O)CN2CCN(CC#N)CC2)cc1,nt,10µM*,2.2µM*,50µM*,40µM*,3
O=c1c2ccccc2nc2c3ccccc3c(NCc3cccnc3)nn12,?,7%,-3%,49%,-2%,3
O=C(OCC1OC(n2ncc(=O)[nH]c2=O)C(OC(=O)c2ccccc2)C1OC(=O)c1ccccc1)c1ccccc1 (stereo unspecified),nt,18%[12.7 µM],50µM*,19%,50µM*,-4
Cc1ccc(/C=C/C(=O)OCC(=O)Nc2ccc3[nH]c(=O)[nH]c3c2)o1,0%,40µM*,-16%,16%,6%,-3
CCC(C)[C@H](NC(=O)OC(C)(C)C)C(=O)N/N=C/c1cccc2nccnc12 (stereo partly specified),nt,?,3%,36%,-36%,nt
CC(Sc1nnc(NC2CCCCC2)s1)C(=O)Nc1ccc2c(c1)C(=O)c1ccccc1C2=O (stereo unspecified),-18%,3.5µM*,?,-17%,-36%,?
CC(C)c1ccc(OCC(=O)NCC(c2ccc(Cl)cc2)N2CCOCC2)cc1 (stereo unspecified),nt,-34%[59 µM],-12%,39%,-7%,nt
CCOC(=O)c1ccccc1NC(=O)CCc1c(C)nc2ncnn2c1C,nt,-1%[59 µM],-9%,51%,-18%,nt
COc1cc(C(C)=O)ccc1OCC(=O)N1CCC(Cc2ccccc2)CC1,nt,nt,nt,nt,nt,-5
SMILES,L3MBTL1 inh,G9a block,JMJD2A Tudor,HP1b binding inh,BAZ2B block,PI5P4K alpha inh
CC(C)Cc1cc(C(=O)Nc2sc3c(c2C#N)CCC3)no1,nt,45µM*,-4%,5%,5%,-19
COC(=O)C(NC(=O)c1ccccc1C(=O)O)c1ccc2ccccc2c1 (stereo unspecified),nt,71µM*,-3%,60%,-17%,-1
C/C(=N/NC(=O)CNC(=O)c1ccccc1F)c1ccc2c(c1)CCCC2,16%,-3%,32µM*,-7%,0%,-67*
O=C(CSc1nnnn1-c1ccccc1)c1ccco1,-1%,50µM*,-25%,39%,-9%,-1
CCN(CC)CCOc1ccc(-c2nc3cc(Cl)ccc3s2)cc1,nt,-48%[12.7 µM],nt,nt,nt,nt
Oc1ccc(N2CCN(Cc3ccc(OCCCN4CCCCC4)cc3)CC2)cc1,-12%,10µM*,50µM*,40µM*,10µM*,-10
CCCC(=O)Nc1ccc2nc(SCC(=O)Nc3nccs3)sc2c1,6%,?,79µM*,-10%,?,-15
COc1ccc(-n2nc(C(=O)NCCCN3CCOCC3)c3ccccc3c2=O)c(OC)c1,nt,15%,56µM*,9%,-24%,-14
CC12CCC(O)CC1=CCC1C2CCC2(C)C1CCC21CCC(=O)O1 (stereo unspecified),2%,15%[59 µM],-13%,1%,10%,0
C#CCOCCOCCOCCNc1nc(N2CCN(C(=O)Cn3cc(CCCN=C(N)N)nn3)CC2)nc(N2CCN(C(=O)Cn3cc(CCCN=C(N)N)nn3)CC2)n1,-1%,25µM*,nt,nt,?,nt
COc1cccc(Cn2c(=O)cnc3cnc(OCc4ccccc4)nc32)c1,nt,10%[0.501 µM],nt,nt,nt,nt
COc1ccccc1C(CCNCc1ccc(N(C)C)cc1)c1ccc(OC(C)C)cc1 (stereo unspecified),nt,18%[2.33 µM],13µM*,?,10µM*,-6
O=C(/C=C/c1ccc(F)cc1)NCCc1ccc2c(c1)OCCO2,-1%,89µM*,-3%,36%,5%,-2
Cc1cc(C(=O)O)ccc1-n1c(C)cc(C=C2C(=O)c3ccccc3C2=O)c1C,?,28µM*,?,-15%,-35%,-20
O=C1C(=O)N(C2CCN(C(=O)c3ccc(Cl)cc3)CC2)CCN1Cc1ccc(F)cc1,nt,4%[59 µM],-6%,26%,-1%,nt
COc1cc(OC)c(Nc2c3c(nc4nc(-c5cccs5)nn24)CCCC3)cc1Cl,nt,1%[59 µM],-6%,30%[57 µM],2%,nt
O=C(c1ccc([N+](=O)[O-])cc1)N(Cc1ccco1)c1ccccn1,nt,-34%[59 µM],-10%,33%,-29%,nt
Cc1[nH]n2c(=O)cc(C(C)C)nc2c1-c1ccccc1,7%,0%,-17%,15%,0%,9
O=c1c2c3nc4ccccc4nc3n(-c3ccc4c(c3)OCCO4)c2ncn1C1CCCC1,3%,-5%[59 µM],79µM*,42%,nt,-2
O=C(Nc1c2c(nn1-c1ccc(Cl)cc1)CS(=O)(=O)C2)c1ccccc1F,nt,4%[59 µM],-22%,20%,-1%,nt
Cc1ccc(C)c(N2CCN(C(=O)CSc3ccsc3[N+](=O)[O-])CC2)c1,?,32µM*,?,-16%,?,?

# Source: PubChem BioAssay
